Screening results (PubChem)
This is a sample that favours compounds with a hit; in the whole collection about 19% have one here.
IL-1B inflam inh: qHTS for Inhibitors of Inflammasome Signaling: IL-1-beta AlphaLISA Primary Screen; THP-1 LPS/ATP IL-1B secretion, AlphaLISA, 16 h; hits give low values; activity change, % at 57.5 µM; actives 4.7% (n = 360,000); in the data active = activity change below about -50%; inconclusive = mostly about -30% to -49%
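Secreted IL-1B measured by AlphaLISA bead assay after 16 h compound exposure of THP-1 cells; compounds (final up to 57.5 uM) added 1 h before LPS (250 ng/mL) and ATP (1.25 mM) stimulation; lower signal means less secretion.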
ELG1 DNA repair: qHTS screen for small molecules that inhibit ELG1-dependent DNA repair in human embryonic kidney (HEK293T) cells expressing luciferase-tagged ELG1. actives 2.3% (n = 330,000). HEK293T ELG1-luciferase reporter, luminescence, 16 h; DNA damage induced by 5-fluorouridine. Potency, µM (titrated, usually from 46.1 µM), inactives show top-dose activity change, negative = inhibition, most hits filed as inhibitors; note: potency is the fitted concentration of half-maximal effect; nearly all actives have a fitted effect of over 55% in size
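Overnight (16 hr) co-exposure of 2,000 cells/well to 5-fluorouridine and compound at 37 °C preceded detection. Luciferase was quantified via ONE-Glo luminescence; loss of signal denotes inhibition.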
HT1080NT lethal: qHTS for induction of synthetic lethality in tumor cells producing 2HG: qHTS for the HT-1080-NT fibrosarcoma cell line; HT-1080-NT fibrosarcoma viability, CellTiter-Glo ATP luminescence, 48 h; Potency, µM (series often up to 46.1 µM), for inactives: at the top dose activity, negative = less viability, actives largely listed as cytotoxic; actives 1.6% (n = 360,000);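 note: NT is the 2HG producing partner of a matched IDH1 knockdown line; potency is the fitted concentration of half-maximal effect; 0% = DMSO-treated cells and -100% = media-only wells without cells; nearly all actives have a fitted effect of over 55% in size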
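HT-1080-NT fibrosarcoma cells (2HG-overproducing), 750 cells/well in RPMI with 5% FBS, dosed after 2 h and incubated 48 h at 37C. CellTiter-Glo luminescence normalized to DMSO and no-cell wells; concentration-response curves fitted and classed.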
HT1080 IDH1KD tx: qHTS for induction of synthetic lethality in tumor cells producing 2HG: qHTS for the HT-1080-IDH1KD cell line | HT-1080 IDH1 knockdown viability, ATP luminescence, 48 h | Potency, µM (series often up to 46.1 µM), without a hit: at the top dose activity, negative = toxicity, hits mostly cytotoxic | actives 2% (n = 360,000) | AID 686971, 2013;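 note: potency is the fitted concentration of half-maximal effect; 0% = DMSO wells and -100% = cell-free medium wells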
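CellTiter-Glo luminescence after 48 h compound exposure at 37 degrees C of IDH1-knockdown HT-1080 cells in 5% FBS RPMI. %Activity scaled between DMSO wells and cell-free media wells, with curves fitted and assigned curve classes.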
TDP1 cell CPT: qHTS for Inhibitors of human tyrosyl-DNA phosphodiesterase 1 (TDP1): qHTS in cells in presence of CPT | chicken DT40 Tdp1-/-;hTDP1 cells + 20 nM CPT, ATP luminescence, 48 h | Potency, µM (titrated, usually from 46.2 µM), for the others: at the highest dose activity change, negative = growth inhibition, actives largely listed as inhibitors | actives 12% (n = 420,000) | AID 686979, 2013; note: potency is the fitted concentration of half-maximal effect; nearly all actives have a fitted effect of over 55% in size
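Chicken DT40 Tdp1-/- cells stably complemented with human TDP1 were seeded at 400 cells/well in medium containing 20 nM camptothecin, exposed to pin-transferred compounds, and grown at 37 °C for at least 48 hr. Viability was read as ATP luminescence.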
TDP1 cell noCPT: qHTS for Inhibitors of human tyrosyl-DNA phosphodiesterase 1 (TDP1): qHTS in cells in absence of CPT | actives 15% (n = 420,000) | DT40 Tdp1-/- hTDP1 cells, no CPT, ATP luminescence, 48 h | Potency, µM (highest dose often 46.2 µM), for the others: top-dose activity change, negative = growth inhibition, actives largely listed as inhibitors; note: potency is the fitted concentration of half-maximal effect; nearly all actives have a fitted effect of over 55% in size
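DT40 Tdp1-/-;hTDP1 cells, no CPT (DMSO vehicle only), 400 cells/well; compounds pin-transferred; ≥48 hr, 37 °C; CellTiter-Glo 30 min RT dark, luminescence read.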
* = called active by the depositor; ? = inconclusive; . = not tested or not shown; [ ] = another dose, or the depositor's remark. Unless noted, calls come from the whole dose curve; as a rule, active = well fitted curve in the direction sought with a large enough effect; inconclusive = small, poorly fitted or top-dose-only effect, or another doubt; inactive = no such curve, though single readings can be large; an effect the other way counts as inactive or inconclusive. Unless noted, % is set by controls: 0 for no effect and ±100 for the full control effect.

SMILES	IL-1B inflam inh	ELG1 DNA repair	HT1080NT lethal	HT1080 IDH1KD tx	TDP1 cell CPT	TDP1 cell noCPT
Cc1ccccc1N(C(=O)c1snc(C(N)=O)c1N)C(C(=O)NC1CCCC1)c1ccco1 (configuration not stated)	14	-5%	-2%	-1%	-28%	?
Cc1ccc(S(=O)(=O)NCc2ccccc2)cc1C(=O)N(C)Cc1ccc(F)cc1	35	-10%	18%	-2%	?	?
COc1cc(S(=O)(=O)O)c(C)cc1N=Nc1c(O)ccc2cc(S(=O)(=O)O)ccc12	.	.	.	.	0%	?
CCN(CCCNC(=O)c1cn(CC)c2ccc(S(=O)(=O)N(C)C)cc2c1=O)c1cccc(C)c1	-26	23µM*	3%	0%	?	?
CCOC(=O)C1(CC2CC2)CCN(Cc2cnc(-c3ccccc3C)nc2)CC1	0	?	9%	-6%	15µM*	18µM*
CCC12CN3CC(C)(CN(C1)C3c1ccccc1C)C2=O (configuration not stated)	.	.	.	.	-2%	-1%
COC(=O)C1(Cc2cc(-c3ccc([N+](=O)[O-])cc3)no2)CCN(C(=O)OC(C)(C)C)CC1	-18	?	4%	4%	?	21µM*
Cc1ccccc1-c1cnc(C(O)c2ccc(Cl)cc2C)[nH]1 (configuration not stated)	1	.	?	-26%	?	?
CSc1ccc(CCNC(=O)C2CCCN(c3ncnc4c3nc3n4CCCCC3)C2)cc1 (configuration not stated)	-69*	8.2µM*	-5%	-6%	?	?
C=CCn1cc(C(=O)NCCCOCC)c(=O)c2cc(S(=O)(=O)N(CC)CC)ccc21	-1	18µM*	-4%	1%	?	-29%
COCCN(C(=O)COC(=O)CCC(=O)c1ccc(Cl)cc1)c1c(N)n(Cc2ccccc2)c(=O)[nH]c1=O	-4	-2%	1%	4%	-9%	-21%
CCN(CC(=O)Nc1c(F)cccc1F)C(=O)c1cc2ccccc2oc1=O	-3	?	32%	6%	-2%	3%
Cn1cccc1C(=O)N1CCC2(CC1)CCN(c1ccc(-c3ccccc3)cc1)CC2	.	.	.	.	9.2µM*	8.2µM*
COc1cc(CNCCc2c[nH]c3ccccc23)cc(Cl)c1OCC(N)=O	?	2%	-21%	-12%	?	?
CC(C)=CCC/C(C)=C/CNC(=O)C[C@H]1C[C@H](C(=O)N2CCOCC2)[C@@]2(C)c3[nH]c4cc(CCC(=O)N(C)C)ccc4c3CCN2C1=O	-4	?	-11%	-8%	23µM*	16µM*
CC(C)C1=CC2=CC[C@@H]3[C@@](C)(C(=O)O)CCC[C@]3(C)C2CC1 (some centres not stated)	.	.	.	.	4%	-11%
Cc1ccccc1CCNC(=O)Cn1ccc2cc(S(=O)(=O)N3CCCC3)ccc21	5	0%	-8%	-19%	18µM*	?
CNC(=O)C1C(=S)NC(N)=C(C#N)C1c1ccccc1 (configuration not stated)	?	10%	?	?	26µM*	6.5µM*
